# Source: PubChem BioAssay
# DT40 TDP1 CPT: growth inhibition of DT40 Tdp1-/-;hTDP1 cells with camptothecin (screen for TDP1 inhibitors); chicken DT40 Tdp1-/-;hTDP1 cells + 20 nM CPT, ATP luminescence, 48 h; Potency, µM (doses to about 46.2 µM), inactives show at the top dose activity change, negative = growth inhibition, usual class: inhibitors; actives 12% (n = 420,000); AID 686979; note: potency is the fitted concentration of half-maximal effect; nearly all actives have a fitted effect of over 55% in size
#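 Chicken DT40 Tdp1-/- cells stably complemented with human TDP1 were seeded at 400 cells/well in medium containing 20 nM camptothecin, exposed to pin-transferred compounds, and grown at 37 °C for at least 48 hr. Viability was read as ATP luminescence.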
# HT1080 IDH1KD tx: HT-1080 IDH1 knockdown cell toxicity (counter line); AID 686971; HT-1080 IDH1 knockdown viability, ATP luminescence, 48 h; Potency, µM (highest dose often 46.1 µM), for the others: top-dose activity, negative = toxicity, hits mostly cytotoxic; actives 2% (n = 360,000);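 note: potency is the fitted concentration of half-maximal effect; 0% = DMSO wells and -100% = cell-free medium wells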
#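 Luminescent ATP read-out (CellTiter-Glo, 10 min at room temperature) after 48 h compound exposure at 37 °C gave viability of IDH1-knockdown HT-1080 cells. Activity was normalised to DMSO and cell-free wells, then fitted as concentration-response curves.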
# HT1080-NT tox: kills 2HG-producing HT-1080-NT fibrosarcoma cells. HT-1080-NT fibrosarcoma viability, CellTiter-Glo ATP luminescence, 48 h. Potency, µM (top dose mostly 46.1 µM), for inactives: top-dose activity, negative = less viability, usual class: cytotoxic. actives 1.6% (n = 360,000);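 note: NT is the 2HG producing partner of a matched IDH1 knockdown line; potency is the fitted concentration of half-maximal effect; 0% = DMSO-treated cells and -100% = media-only wells without cells; nearly all actives have a fitted effect of over 55% in size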
#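 Fibrosarcoma NT cells, 750 per well in 5% FBS RPMI, were exposed to compound for 48 hours. Viability: CellTiter-Glo luminescence.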
# DT40 TDP1 no CPT: qHTS for Inhibitors of human tyrosyl-DNA phosphodiesterase 1 (TDP1): qHTS in cells in absence of CPT. DT40 Tdp1-/- hTDP1 cells, no CPT, ATP luminescence, 48 h. Potency, µM (top dose mostly 46.2 µM), for inactives: at the highest dose activity change, negative = growth inhibition, most hits filed as inhibitors. actives 15% (n = 420,000). AID 686978, 2013; note: potency is the fitted concentration of half-maximal effect; nearly all actives have a fitted effect of over 55% in size
#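 Growth of hTDP1-complemented DT40 Tdp1-knockout cells is measured by ATP luminescence after at least 48 hr compound exposure at 37 °C, with DMSO substituting for the 20 nM CPT used in the parallel screen.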
# uPA generation: blocks generation of uPA at the cell surface; cell surface uPA generation assay, qHTS; Potency, µM (highest dose often 38.3 µM), for inactives: at the top dose activity change, negative = inhibition, usual class: inhibitors; actives 0.31% (n = 330,000); AID 540303; active = well fitted inhibition curve with a large enough effect; inconclusive = small, poorly fitted or top-dose-only effect; inactive = no such curve, though single readings can be large or run the other way; tested in mouse RAW 264.7 cells; note: potency is the fitted concentration of half-maximal effect; nearly all actives have a fitted effect of over 55% in size
# IL1B secr inh: blocks inflammasome-driven IL-1 beta release. THP-1 LPS/ATP IL-1B secretion, AlphaLISA, 16 h; stronger effect = lower value. activity change, % at 57.5 µM. actives 4.7% (n = 360,000); in the data active = activity change below about -50%; inconclusive = mostly about -30% to -49%
#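 THP-1 cells pretreated 1 hr with compounds (up to 57.5 uM final), then stimulated with LPS (250 ng/mL final) plus ATP (1.25 mM final); secreted IL-1B measured by AlphaLISA after 16 hr, decreased signal indicating inhibition.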
# Starred values were filed as active, the others as inactive; ? = inconclusive; · = no result shown; ! = not confirmed by another sample. Sampled rows, rich in hits. Any-hit rate of the full collection: about 19%. Unless noted, calls come from the whole dose curve; as a rule, active = well fitted curve in the direction sought with a large enough effect; inconclusive = small, poorly fitted or top-dose-only effect, or another doubt; inactive = no such curve, though single readings can be large; an effect the other way counts as inactive or inconclusive. Unless noted, % is set by controls: 0 for no effect and ±100 for the full control effect.
SMILES,DT40 TDP1 CPT,HT1080 IDH1KD tx,HT1080-NT tox,DT40 TDP1 no CPT,uPA generation,IL1B secr inh
Cc1ccc(CNC(=O)CCCn2c(=O)c3sccc3n(CC(=O)Nc3c(C)cccc3C)c2=O)cc1,-2%,·,·,-16%,·,·
Cc1cccc(C)c1NC1=NCCCCS1,-13%,11%,9%,-3%,3%,-1
COC(=O)C1=C(c2cc3ccccc3s2)C[C@@H]2CC[C@H]1N2C(=O)NCc1ccc(F)cc1,?,?,-3%,·,-26%,?
C=CCn1nc(C(=O)N2CCOCC2)cc1-c1sc(NC(=O)c2ccccc2)nc1C,15µM*,-4%,-6%,10µM*,·,63
Cc1cc(OC(=O)c2cccs2)c2c3c(c(=O)oc2c1)CCCC3,18µM*,9%,12%,5.2µM*,16%,?
Cn1c(O)c(/C=C2/C=CC=N2)c(=O)[nH]c1=O,16µM*,11%,11%,16µM*,-2%,?
COC(=O)C1=C(c2cc3ccccc3s2)C[C@@H]2CC[C@H]1N2C(=O)NCCCOC(C)C,18µM*,12%,5%,18µM*,17%,4
COc1ccc(-n2c(=S)[nH]c3c(sc(=S)n3-c3ccccc3)c2=O)c(OC)c1,21µM*,22%,1%,16µM*,-2%,-2
c1ccc(CN2CCC3(CCc4ccccc43)CC2)cc1,24µM*,·,·,?,·,·
CCN(CCO)c1ccc(N=Cc2c(O)n(C)c(=S)[nH]c2=O)cc1,12µM*,-10%,19%,10µM*,-11%,8
COc1ccc(Oc2cc(NC(=O)c3nn(C)cc3[N+](=O)[O-])cc([N+](=O)[O-])c2)cc1,12%,5.2µM*,18µM*,-11%,-2%,-96*
O=c1c2ccccc2nc(/C=C\c2ccc(F)cc2)n1-c1ccccc1F,23µM*,·,·,?,·,·
Cc1nc2ccccc2c(=O)n1-c1c(Cl)cccc1Cl,23µM*,-15%,-19%,18µM*,·,52
COc1ccc(NC2Oc3cc4c(cc3C(c3cc(OC)c(OC)c(OC)c3)C2C)OCO4)cc1 (stereo not given),4.6µM*,?,?,4.1µM*,-14%,-64*
COc1cccc(C2(C#N)CCN(C)CC2)c1,8%,12%,15%,13%,0%,12
Oc1ccccc1-[n+]1c(-c2ccccc2)cc(-c2ccccc2)cc1-c1ccccc1,1.3µM*,?,15µM*,2.3µM*,?,?
Cc1cc(N2CCNCC2)nc2ccccc12,-9%,-1%,?,?,5%,-63*
COc1ccc2c(c[n+](C)c3c4cc5c(cc4ccc23)OCO5)c1OC,1.3µM*,·,·,1.3µM*,·,·
COc1ccccc1CN1CCCC2(CCN(C(=O)Oc3ccccc3)CC2)C1,9%,·,·,-18%,·,·
O=C1NC(=O)C2C1C1(Cl)C(Cl)=C(Cl)C2(Cl)C1(Cl)Cl (stereo not given),-22%,-6%,-6%,-14%,-2%,-9
COc1ccc(/C=C/C(=O)Nc2ccc(C)cc2)cc1,-24%,·,·,?,·,·
CCCNC(=O)N1[C@H]2CC[C@@H]1C(C(=O)OC)=C(c1cccc(C#N)c1)C2,-14%,1%,14%,-4%,-12%,-8
Cc1c(O)ccc(C(=O)CN2CC(C)OC(C)C2)c1O (stereo not given),-4%,1%,0%,-2%,-11%,10
O=C(CN1CCN(C(=O)CNC(=O)c2ccc(-c3ccccc3)cc2)CC1)Nc1ccccc1Cl,13µM*,?,?,13µM*,·,?
CO[C@H]1C=CCCC=CC(=O)O[C@H]([C@H](C)C(=O)CCCC2CC(=O)NC(=O)C2)C(C)=C[C@@H](C)[C@@H]1O,16µM*,-6%,-5%,6.5µM*,·,-6
SMILES,DT40 TDP1 CPT,HT1080 IDH1KD tx,HT1080-NT tox,DT40 TDP1 no CPT,uPA generation,IL1B secr inh
Cc1cccc(OP(N)(=O)Oc2cccc(C)c2)c1,3%,4%,6%,?,-5%,0
Cc1ccc(C)c(N2CCN(c3ncnc4onc(C)c34)CC2)c1,?,·,·,13µM*,·,·
CCCNC(=O)C1(C)CCN(Cc2ccc3ccccc3c2Br)C1 (stereo not given),?,?,-22%,?,·,-14
O=S1(=O)N(Cc2ccccc2)CCCN1Cc1cccc(Cl)c1,-3%,·,·,?,·,·
c1cnc(N2CC3(CCNCC3)C2)nc1,7%,·,·,-7%,·,·
CC(C)CCOP(=O)(c1ccc(N(C)C)cc1)C(O)c1ccc(Cl)cc1Cl (stereo not given),16µM*,16µM*,23µM*,21µM*,1%,-88*
COc1ccccc1OP(=O)(Nc1ccc(Br)cc1)Oc1ccccc1OC,?,-12%,2%,?,25%,?
O=c1c2ccccc2nc(CNCC2CCCO2)n1-c1ccc(F)cc1 (stereo not given),?,6%,3%,-11%,-1%,21
CC1CCC(NC(=O)c2cc3c(=O)n(C)c4ccccc4c3n2C)CC1 (stereo not given),9.2µM*,-3%,4%,?,-10%,0
CCCCn1c(O)c(C=NC2CCCCC2N)c(=O)[nH]c1=O (stereo not given),?,3%,-7%,-4%,5%,-3
CC(C)N(C(=O)CCl)c1ccccc1,6.5µM*,?,3.7µM*,8.2µM*,6.3µM*,-51*
COc1ccc2cc1Oc1ccc(cc1)CC1c3cc(c(OC)cc3CCN1C)Oc1c(OC)c(OC)cc3c1C(C2)N(C)CC3 (stereo not given),3.7µM*,·,·,3.7µM*,·,·
CC12CCC3c4ccc(O)c([N+](=O)[O-])c4CCC3C1CCC2=O (stereo not given),?,-14%,-30%,?,·,32
Cc1cc(OC(=O)N(C)C)nc(-c2ccc(C)c(Cl)c2)n1,0%,-11%,-10%,-26%,-6%,-15
CCOP(=O)(OCC)C(O)c1ccc(N(C)C)cc1 (stereo not given),5%,20%,19%,-13%,2%,-11
CC(C(=O)O)N(C(=O)c1ccccc1)c1ccc(F)c(Cl)c1 (stereo not given),15%,-1%,-4%,-10%,1%,37
CC(C)CC1C(=O)N(Cc2cn(CC3CCCCC3)nn2)CCS(=O)(=O)N1Cc1ccc(-c2ccc(F)nc2)cc1 (stereo not given),21µM*,-27%,-29%,18µM*,·,-3
